65 compounds from the antibiotic and cytotoxicity screens of Wong et al. (2023) can be followed below.

About 3,300 (8.5%) of roughly 39,000 compounds were called active. Shown is part of a subset that was picked to be rich in actives.

The test system of the test is HepG2. Put plainly: cytotoxicity call (relative viability < 0.9). The following applies: 10 µM.
For `Cc1ccc(NC(=O)Nc2cc(C(F)(F)F)ccc2F)cc1Nc1ccc2c(c1)NC(=O)/C2=C\c1ccc[nH]1`, the cytotoxicity call is “active”.

As to `C[C@H](CO)N1C[C@H](C)[C@H](CN(C)Cc2ccc(F)cc2)Oc2cc(C#CC3CC3)ccc2S1(=O)=O`, the cytotoxicity call is “inactive”.

`COc1ccc(S(=O)(=O)N(C)C[C@H]2Oc3c(NC(=O)c4ccncc4)cccc3C(=O)N([C@H](C)CO)C[C@H]2C)cc1`: the cytotoxicity call is “inactive”.

As to `C[C@@H]1CN([C@H](C)CO)C(=O)c2cc(NC(=O)Nc3ccc4c(c3)OCO4)ccc2O[C@@H]1CN(C)Cc1ccc(Cl)c(Cl)c1`, the cytotoxicity call is “inactive”.

Consider `CC(C)Oc1ccc(Cl)cc1CN`, for which the cytotoxicity call is “inactive”.

For the compound `C[C@H](CO)N1C[C@H](C)[C@H](CN(C)C(=O)CN2CCOCC2)Oc2ncc(C3=CCCCC3)cc2C1=O`, the cytotoxicity call was “inactive”.

Turning to `O=C(O)[C@]1(O)C[C@H](O)[C@@H](O)[C@@H](O)C1`, the cytotoxicity call is “inactive”.

With `COc1ccc(S(=O)(=O)Nc2ccc3c(c2)C(=O)N([C@@H](C)CO)C[C@H](C)[C@H](CN(C)CC2CCCCC2)OCCCC[C@H](C)O3)cc1`, the cytotoxicity call is “inactive”.

On to `C[C@@H]1CCCCO[C@@H](CN(C)Cc2ccc3c(c2)OCO3)[C@H](C)CN([C@H](C)CO)C(=O)c2cc(NS(=O)(=O)c3ccc(Cl)cc3)ccc2O1`, for which the cytotoxicity call is “active”.

Regarding `C[C@@H]1CCCCO[C@@H](CN(C)CC2CC2)[C@H](C)CN([C@@H](C)CO)C(=O)c2cc(NC(=O)Nc3ccc(F)cc3)ccc2O1`, the cytotoxicity call was “inactive”.

Take `CCC(=O)OC1(C(=O)CCl)C(C)CC2C3CCC4=CC(=O)C=CC4(C)C3(F)C(O)CC21C` (stereo not given): the cytotoxicity call is “inactive”.

Turning to `C[C@H](CO)N1C[C@H](C)[C@H](CN(C)Cc2ccccc2)Oc2ccc(NC(=O)Nc3cccc4ccccc34)cc2C1=O`, the cytotoxicity call is “inactive”.

With `C[C@@H]1CCCCO[C@H](CN(C)S(=O)(=O)c2cccs2)[C@H](C)CN([C@@H](C)CO)C(=O)c2cc(NC(=O)Nc3ccc(C(F)(F)F)cc3)ccc2O1`, the cytotoxicity call is “active”.

Turning to `CN1C2CCC1CC(OC(c1ccccc1)c1ccccc1)C2.CS(=O)(=O)O` (stereo not given), the cytotoxicity call is “active”.

For the compound `CC(CCC(=O)O)C1CCC2C3CCC4CCCCC4(C)C3CCC12C` (stereo not given), the cytotoxicity call is “inactive”.

For `CC(C)Cc1ccc(C(C)C(=O)O)cc1` (stereo not given), the cytotoxicity call is “inactive”.

Take `C[C@@H]1CN([C@H](C)CO)C(=O)c2cc(NC(=O)Nc3ccccc3)ccc2O[C@@H](C)CCCCO[C@H]1CN(C)Cc1ccccc1`: the cytotoxicity call was “active”.

For `Cc1ccc2nc(CN)cn2c1`, the cytotoxicity call is “inactive”.

On to `COc1cccc(C(=O)Nc2ccc3c(c2)C(=O)N(C)[C@H]2CC[C@@H](CC(=O)NCCCN4CCOCC4)O[C@@H]2CO3)c1`, for which the cytotoxicity call was “inactive”.

For the compound `C[C@@H]1CCCCO[C@@H](CN(C)Cc2ccccc2)[C@H](C)CN([C@H](C)CO)C(=O)c2cc(NC(=O)c3ccccc3)ccc2O1`, the cytotoxicity call was “inactive”.

On to `FC(F)Oc1cccc2cccnc12`, for which the cytotoxicity call is “inactive”.

Regarding `OCC1OC(OC2C(CO)OC(O)C(O)C2O)C(O)C(O)C1O` (stereo not given), the cytotoxicity call was “inactive”.

For the compound `C[C@@H]1CN([C@H](C)CO)C(=O)c2cc(NC(=O)Nc3ccccc3)ccc2O[C@@H]1CN(C)Cc1ccc(C(F)(F)F)cc1`, the cytotoxicity call was “inactive”.

Consider `C[C@@H]1CCCCO[C@@H](CN(C)S(C)(=O)=O)[C@@H](C)CN([C@H](C)CO)C(=O)c2cc(NS(C)(=O)=O)ccc2O1`, for which the cytotoxicity call is “inactive”.

In the case of `Cc1cc2n(c(=O)c1C(N)=O)CCO2`, the cytotoxicity call was “inactive”.

Regarding `Cc1csc2sc(COC(=O)Nc3ccccc3)c(C)c12`, the cytotoxicity call was “inactive”.

For the compound `CCC(=O)O[C@H]1[C@H](O[C@@H]2[C@@H](C)[C@H](O[C@H]3C[C@@](C)(OC)[C@@H](O)[C@H](C)O3)[C@@H](C)C(=O)O[C@H](CC)[C@@](C)(O)[C@H](O)[C@@H](C)C(=O)[C@H](C)C[C@@]2(C)O)O[C@H](C)C[C@@H]1N(C)C`, the cytotoxicity call was “inactive”.

For `C[C@H](CO)N1C[C@H](C)[C@@H](CN(C)Cc2ccc3c(c2)OCO3)Oc2ccc(NC(=O)CCN3CCOCC3)cc2CC1=O`, the cytotoxicity call was “inactive”.

For the compound `C[C@H](CO)N1C[C@H](C)[C@@H](CN(C)C(=O)Nc2cccc3ccccc23)OCCCC[C@H](C)Oc2ccc(NC(=O)Nc3ccc4c(c3)OCO4)cc2C1=O`, the cytotoxicity call is “inactive”.

With `CS(=O)(=O)Nc1ccc2c(c1)[C@H]1C[C@@H](CC(=O)NCC3CC3)O[C@@H](CO)[C@H]1O2`, the cytotoxicity call is “inactive”.

Take `C[C@H]1CCCCO[C@H](CN(C)CC2CCCCC2)[C@@H](C)CN([C@@H](C)CO)C(=O)c2cc(NC(=O)C3CCCCC3)ccc2O1`: the cytotoxicity call was “active”.

Regarding `COCC#Cc1ccc([C@H]2[C@H](CO)N3C(=O)CN(C(=O)c4ccncc4)C[C@@H]23)cc1`, the cytotoxicity call was “inactive”.

`Cc1ccc(S[C@]2(C(=O)NCCCN(C)C)CC(=O)N(C3Cc4ccccc4C3)[C@@H]2c2ccc(CO)cc2I)cc1`: the cytotoxicity call was “inactive”.

With `Cc1ccc(S(=O)(=O)N(C)C[C@H]2Oc3ccc(NS(C)(=O)=O)cc3CC(=O)N([C@@H](C)CO)C[C@H]2C)cc1`, the cytotoxicity call is “inactive”.

With `O=C(C=Cc1ccc(O)cc1)c1ccccc1`, the cytotoxicity call was “active”.

On to `Cc1ccccc1S(=O)(=O)N1C[C@H](O)COC[C@@H]2O[C@@H](CC(=O)N3CCC(Cc4ccccc4)CC3)CC[C@H]21`, for which the cytotoxicity call is “inactive”.

With `C[C@@H]1CN([C@H](C)CO)C(=O)c2cc(NC(=O)NC3CCCCC3)ccc2O[C@H]1CN(C)Cc1ccc(Oc2ccccc2)cc1`, the cytotoxicity call was “inactive”.

`CC(C)NC(=O)N(C)C[C@H]1Oc2ccc(NC(=O)Cc3ccccc3)cc2CC(=O)N([C@@H](C)CO)C[C@@H]1C`: the cytotoxicity call was “inactive”.

Regarding `C[C@@H]1CCCCO[C@H](CN(C)S(=O)(=O)c2cccs2)[C@@H](C)CN([C@H](C)CO)C(=O)c2cc(NC(=O)Nc3ccccc3)ccc2O1`, the cytotoxicity call was “inactive”.

Turning to `CN(Cn1[nH]c(=O)ccc1=O)c1ccccc1`, the cytotoxicity call was “inactive”.

In the case of `COc1cccc2c1C(=O)c1c(O)c3c(c(O)c1C2=O)C[C@@](O)(C(C)=O)C[C@@H]3O[C@H]1C[C@H](N)[C@H](O)[C@H](C)O1`, the cytotoxicity call was “active”.

Take `COc1ccc([Si](C)(C)[C@@H]2[C@@H](CCO)O[C@]3(C(=O)N(Cc4ccc(N5CCCCC5=O)cc4)c4ccccc43)[C@H]2C)cc1`: the cytotoxicity call is “inactive”.

As for `CCCC#Cc1ccc2c(c1)O[C@@H](CN(C)S(=O)(=O)c1cccc(F)c1)[C@H](C)CN([C@@H](C)CO)S2(=O)=O`, the cytotoxicity call was “inactive”.

Regarding `C[C@H](CO)N1C[C@H](C)[C@@H](CN(C)Cc2ccccc2)Oc2ccc(NC(=O)Cn3cnnn3)cc2C1=O`, the cytotoxicity call was “inactive”.

Turning to `C[C@@H]1CCCCO[C@H](CN(C)CC2CCCCC2)[C@H](C)CN([C@H](C)CO)C(=O)c2cc(NC(=O)NC3CCCCC3)ccc2O1`, the cytotoxicity call was “active”.

On to `COCCOC(=O)N1C(=O)[C@@]2(c3cc(C#CC4=CCCCC4)ccc31)[C@H](c1ccc(OCCO)cc1)N1[C@H](c3ccccc3)[C@H](c3ccccc3)OC(=O)[C@H]1[C@@H]2C(=O)N1CCCCCCC1`, for which the cytotoxicity call was “inactive”.

Take `C[C@H]1CN([C@@H](C)CO)C(=O)c2cc(NC(=O)Nc3ccc(F)cc3)ccc2O[C@@H]1CN(C)C(=O)Nc1ccc(C(F)(F)F)cc1`: the cytotoxicity call is “inactive”.

`C[C@@H]1CCCCO[C@@H](CN(C)S(=O)(=O)c2cccs2)[C@@H](C)CN([C@H](C)CO)C(=O)c2cc(NC(=O)c3ccccc3)ccc2O1`: the cytotoxicity call was “inactive”.

As to `C[C@H]1CN([C@@H](C)CO)C(=O)c2cc(NC(=O)Nc3cccc4ccccc34)ccc2O[C@H]1CN(C)Cc1ccc(-c2ccccc2)cc1`, the cytotoxicity call is “inactive”.

On to `Cc1noc(C)c1S(=O)(=O)Nc1ccc2c(c1)C(=O)N([C@@H](C)CO)C[C@H](C)[C@H](CN(C)Cc1ccc(-c3ccccc3)cc1)O2`, for which the cytotoxicity call is “inactive”.

With `CCc1ccc(NC(=O)C2CCN(S(=O)(=O)c3c(C)[nH]c(=O)[nH]c3=O)CC2)cc1`, the cytotoxicity call is “active”.

Turning to `Cn1cccc1C(=O)NCc1cn2c(n1)CN(S(C)(=O)=O)CC2`, the cytotoxicity call was “inactive”.

On to `C[C@H]1CN([C@@H](C)CO)C(=O)c2cccc(NC(=O)Nc3ccc(F)cc3)c2O[C@@H]1CN(C)Cc1ccc(Cl)c(Cl)c1`, for which the cytotoxicity call was “inactive”.

Consider `Brc1ccc(CSc2c[nH]c3ccccc23)cc1`, for which the cytotoxicity call is “active”.

Regarding `CCS(=O)(=O)NCC[C@H]1CC[C@H](NC(=O)C2CC2)[C@H](CO)O1`, the cytotoxicity call is “inactive”.

For `O=C(C[C@H]1CC=CC[C@H](Cc2ccc(F)cc2)C(=O)OC[C@@H](Cc2c[nH]c3ccccc23)NC1=O)NCCO`, the cytotoxicity call is “inactive”.

As for `COc1ccc(CN(C)C[C@@H]2Oc3c(NC(=O)c4ccc(-c5nccs5)cc4)cccc3C(=O)N([C@@H](C)CO)C[C@H]2C)cc1`, the cytotoxicity call is “active”.

With `COc1ccc(S(=O)(=O)Nc2ccc3c(c2)C(=O)N([C@@H](C)CO)C[C@@H](C)[C@@H](CN(C)Cc2ccccc2)OCCCC[C@@H](C)O3)cc1`, the cytotoxicity call was “inactive”.

Regarding `C[C@H](CO)N1C[C@H](C)[C@H](CN(C)Cc2ccc(C(=O)Nc3ccccc3N)cc2)Oc2ccc(NC(=O)Nc3cccc4ccccc34)cc2C1=O`, the cytotoxicity call is “active”.

`C[C@H]1CCCCO[C@@H](CN(C)C(=O)NC2CCCCC2)[C@@H](C)CN([C@@H](C)CO)C(=O)c2cc(NC(=O)CCC(F)(F)F)ccc2O1`: the cytotoxicity call was “inactive”.

`C[C@H](NC(=O)N(C)C[C@H]1OCc2ccccc2-c2ccccc2C(=O)N([C@H](C)CO)C[C@@H]1C)c1ccccc1`: the cytotoxicity call is “inactive”.

As to `CN(C)CCCNC(=O)C[C@@H]1CC[C@H]2[C@@H](COc3ccc(NC(=O)c4cccc(F)c4)cc3C(=O)N2C)O1`, the cytotoxicity call was “inactive”.

As for `O=C(C[C@@H]1CC[C@H]2[C@@H](COC[C@@H](O)CN2C(=O)c2ccc(F)cc2)O1)NCCCN1CCOCC1`, the cytotoxicity call was “inactive”.

As for `C[C@H](CO)N1C[C@H](C)[C@@H](CN(C)S(=O)(=O)c2cn(C)cn2)Oc2ccc(NS(=O)(=O)c3cn(C)cn3)cc2CC1=O`, the cytotoxicity call is “inactive”.

In the case of `NC[C@H](c1ccccc1Cl)N1CCOCC1`, the cytotoxicity call is “inactive”.
